Data as given in PubChem BioAssay (NCI).
Compounds without any hit were thinned out: in the full panel of roughly 83,000, 20% have a hit.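 The test compound was applied at a single concentration to cells in 96-well plates for 48 hours, and percent growth was recorded.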 A number with no mark means an inactive call. Activity calls are given as the source filed them. Rule for the calls: active = growth percent below 10; inactive = the rest.

Tested on: HL-60(TB) leukemia
Experiment: NCI-60 one-dose screen, 48 h (100 = growth as untreated, 0 = no growth, -100 = all killed)
Settings: 10 µM unless noted

SMILES	growth
CCNC(=O)C#Cc1ccc2c(C(=Nc3ccc(CN(C)C)cc3)c3ccccc3)c(O)[nH]c2c1	-7.13% (active)
O=C(COc1cccc(/C=C2/Oc3ccccc3C2=O)c1)Nc1nccs1	-72.9% (active)
Cc1cc(C(=O)Nc2ncc(Cc3cccc(C(F)(F)F)c3)s2)c2ccccc2n1	-33.8% (active)
COc1ccc(CC(=O)c2ccc(O)cc2O)cc1	106%
COc1cc2c(cc1OC)C(C)N(S(N)(=O)=O)CC2 (stereo unspecified)	72.2%
O=C(/C=C/c1cc([N+](=O)[O-])ccc1Cl)c1ccccc1	61.7%
CON=C1C[C@]2(C[C@@H]3C[C@@H](C/C=C(\C)C[C@@H](C)/C=C/C=C4\CO[C@@H]5[C@H](O)C(C)=C[C@@H](C(=O)O3)[C@]45O)O2)O[C@H](/C(C)=C/C(C)C)[C@H]1C	-43.6% (active)
CC/C(Cc1ccccc1)=C(/c1ccc(O)cc1)c1ccc(OCCN2CCCC2)cc1	-56.9% (active)
Cc1cc(N(CCCNc2ccnc3cc(Cl)ccc23)Cc2ccccn2)nc(N2CCOCC2)n1	102%
C#CCCCCCCC[C@@H]1OC(=O)[C@H]([C@@H](C)CC)NC(=O)[C@H]([C@@H](C)CC)NC(=O)CC(=O)[C@@H]1C	103%
COc1ccc2c(O)cc3c(c2c1)[C@H](CCl)CN3C(=O)c1cc2cc(NC(=O)CCN3CCOCC3)ccc2[se]1	66%
COC(=O)C(N)CSC(c1ccccc1)(c1ccccc1)c1ccccc1 (stereo unspecified)	-28.7% (active)
COc1ccc(C2OC(N)=C(O)C2=O)cc1OC (stereo unspecified)	92.6%
COC(=O)c1c(C)c2n(c1C)C(=O)C(c1ccccc1)=C2	67%
COc1ccc(CCNc2nc(SC)nc(-c3cccc([N+](=O)[O-])c3)c2C#N)cc1OC	120%
CO/N=C(/C(=O)NC1C(=O)N2C(C(=O)O)=C(COC(N)=O)CSC12)c1ccco1 (stereo unspecified)	109%
Cc1c(Cl)cccc1C(=O)Nc1nc2c(s1)CN(C(=O)c1ccc(C(F)(F)F)cc1)CC2	-21.8% (active)
C[C@]12CCC(=O)C=C1CC[C@H]1[C@@H]3C[C@@H](O)[C@](O)(C(=O)CO)[C@@]3(C)C[C@H](O)[C@@]12F	98.1%

SMILES	growth
O=[N+]([O-])c1cc([N+](=O)[O-])c(C(F)(F)F)cc1NN=C(c1ccc(O)cc1)c1ccc(O)cc1	103%
Nc1nc(C(=O)N/N=C/c2ccc(F)cc2)nn1-c1ccc(S(N)(=O)=O)cc1	99.5%
CSc1[nH]c(=O)ncc1F	106%
Cc1[nH]c(-c2nc3ccccc3[nH]2)c(C)c1C(=O)NNc1ccc(Cl)cc1	103%
CCCCCCCCSc1ncnc2c1ncn2CO	94.5%
COc1cc(/C=C/C(=O)/C=C/c2cc(OC)c3c(c2)OCO3)cc2c1OCO2	68.6%
Nc1nonc1-c1nc2ccccc2n1CC(=O)Nc1ccc2c(c1)COC2=O	100%
O=C1C(=O)N(CCCCn2cc(-c3ccccc3)nn2)c2ccccc21	118%
CN(c1ncccc1CNc1nc(Nc2ccc3c(c2)CC(=O)N3)ncc1C(F)(F)F)S(C)(=O)=O	-40% (active)
COc1cc(CCC[P+](c2ccccc2)(c2ccccc2)c2ccccc2)cc2c1OCO2	10.3%
Nc1nc(N)c2cc(CNc3ccc(C(=O)NC(CC(=O)O)C(=O)O)cc3)ccc2n1 (stereo unspecified)	19.4%
COc1ccc(C(=O)N=Nc2c(O)n(C)c3ccccc23)cc1	99.4%
CCOC(=O)CC1CSC(N/N=C/c2ccc(F)c(Br)c2)=N1 (stereo unspecified)	93.6%
O=c1c2cc(F)ccc2sc2c(N3CCNCC3)nc3ccc(F)cc3c12	3.71% (active)
COc1cc(OC)c2c(=O)c(O)c(-c3ccccc3)oc2c1	53.4%
CC(=O)OC[C@]12CC[C@@H](C(=O)CBr)[C@@H]1[C@H]1CC[C@@H]3[C@@]4(C)CCCNC(C)(C)[C@@H]4CC[C@@]3(C)[C@]1(C)CC2	-18% [100 µM] (active)
CN1Cc2c(cc(CN3CCCCC3)n2C)C(c2ccc(Br)cc2)C1 (stereo unspecified)	83.8%
COC(=O)[C@]12CC[C@@H](C(=O)/C=C/c3cccnc3)[C@@H]1[C@H]1CC[C@@H]3[C@@]4(C)C/C(=C/c5cccnc5)C(=O)C(C)(C)[C@@H]4CC[C@@]3(C)[C@]1(C)CC2	-30.2% (active)
